Records with an inconclusive call do not appear. Active and inactive are the calls of the source. Rule for the calls, unless noted: active = hit-call score of the fitted dose curve at least 0.9, where 1 is the maximum; inactive = score below 0.9.

Read-out in assay [1]: solute carrier (SLCO1B1), SLCO1B1 (gene 10599)
In words: LTEA_HepaRG_SLCO1B1: Life Technologies and Expression Analysis (LTEA) Assay for solute carrier (SLCO1B1) using HepaRG (AID 2283530). As to conditions: mRNA level, 48 h; actives raise or lower the signal. Put shortly:
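HepaRG, serum-free induction medium, 48 h dosing, 8-pt half-log from 100 uM, 0.5% DMSO vehicle, duplicates. Readout: SLCO1B1 mRNA, qRT-PCR, ACTB/GAPDH/POLR2A normalization; up or down fit vs DMSO.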

Read-out in assay [2]: sulfotransferase 2A1 (SULT2A1), SULT2A1 (gene 6822)
In words: LTEA_HepaRG_SULT2A1: Life Technologies and Expression Analysis (LTEA) Assay for sulfotransferase 2A1 (SULT2A1) using HepaRG (AID 2283531). As to conditions: mRNA level, 48 h; actives raise or lower the signal. The procedure, abridged: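 Transcript levels of SULT2A1, quantified by qRT-PCR and normalized to three housekeeping genes, serve as the readout. Human HepaRG cultures receive test chemicals for 48 h at up to 100 uM in half-log steps, with 0.5% DMSO vehicle.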

Read-out in assay [3]: Transforming Growth Factor (TGFA), TGFA (gene 7039)
In words: LTEA_HepaRG_TGFA: Life Technologies and Expression Analysis (LTEA) Assay for Transforming Growth Factor (TGFA) using HepaRG (AID 2283532). As to conditions: mRNA level, 48 h; actives raise or lower the signal. Put shortly: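 Differentiated HepaRG cells exposed 48 hours in serum-free induction medium, 0.5% DMSO vehicle, 8-point half-log series from 100 uM, in duplicate. TGFA mRNA by TaqMan qRT-PCR, normalised to ACTB, GAPDH, POLR2A; bidirectional fit versus DMSO.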

Read-out in assay [4]: Transforming Growth Factor (TGFB1), TGFB1 (gene 7040)
Put plainly: LTEA_HepaRG_TGFB1: Life Technologies and Expression Analysis (LTEA) Assay for Transforming Growth Factor (TGFB1) Transporter using HepaRG (AID 2283533). As to conditions: mRNA level, 48 h; actives raise or lower the signal. The procedure, abridged: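 HepaRG, 48 h post-plating, switched to serum-free induction medium; chemicals 100 uM top, half-log, 8 pts, 0.5% DMSO, dup; 48 h exposure; RNA → Fluidigm TaqMan qRT-PCR; norm ACTB/GAPDH/POLR2A; bidirectional fit vs DMSO.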

Read-out in assay [5]: TIMP1, TIMP1 (gene 7076)
In words: LTEA_HepaRG_TIMP1: Life Technologies and Expression Analysis (LTEA) Assay for TIMP1 using HepaRG (AID 2283534).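 Note: TaqMan qRT-PCR signal normalized to ACTB GAPDH and POLR2A housekeeping genes.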 The note with it: mRNA level, 48 h; actives raise or lower the signal. Put shortly:
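Readout is TIMP1 mRNA level measured by qRT-PCR and normalized to three housekeeping genes. Human HepaRG cells were treated for 48 h in duplicate at eight concentrations up to 100 uM (0.5% DMSO); gain or loss fitted against DMSO.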

Read-out in assay [6]: Tumor necrosis factor receptor 1 (TNFRSF1A), TNFRSF1A (gene 7132)
Put plainly: LTEA_HepaRG_TNFRSF1A: Life Technologies and Expression Analysis (LTEA) Assay for Tumor necrosis factor receptor 1 (TNFRSF1A) using HepaRG (AID 2283535). The note with it: mRNA level, 48 h; actives raise or lower the signal. The procedure, abridged: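 Read-out is TNFRSF1A transcript level by TaqMan qRT-PCR, normalized to three housekeeping genes, scored as gain or loss of signal versus 0.5% DMSO. Human HepaRG cells received test chemicals for 48 h at up to 100 uM (half-log series).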

Read-out in assay [7]: Thyroid Hormone Responsive (THRSP), THRSP (gene 7069)
In words: LTEA_HepaRG_THRSP: Life Technologies and Expression Analysis (LTEA) Assay for Thyroid Hormone Responsive (THRSP) using HepaRG (AID 2283536). The note with it: mRNA level, 48 h; actives raise or lower the signal. The procedure, abridged:
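Differentiated HepaRG cells treated 48 h in serum-free induction medium with 8 half-log concentrations up to 100 uM (0.5% DMSO), duplicates. THRSP mRNA by TaqMan qRT-PCR normalised to ACTB, GAPDH, POLR2A; bidirectional fit versus DMSO.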

Read-out in assay [8]: Cellular tumor antigen p53 (Homo sapiens) (UniProt P04637)
In words: LTEA_HepaRG_TP53: Life Technologies and Expression Analysis (LTEA) Assay for Tumor Protein P53 (TP53) using HepaRG (AID 2283537). As to conditions: mRNA level, 48 h; actives raise or lower the signal. The procedure, abridged:
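Gain or loss of TP53 mRNA signal is scored relative to 0.5% DMSO after 48 h chemical treatment of HepaRG liver cells, tested in duplicate at eight half-log concentrations up to 100 uM.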

Read-out in assay [9]: UDP glucuronosyltransferase (UGT1A1), UGT1A1 (gene 54658)
Put plainly: LTEA_HepaRG_UGT1A1: Life Technologies and Expression Analysis (LTEA) Assay for UDP glucuronosyltransferase (UGT1A1) using HepaRG (AID 2283538). As to conditions: mRNA level, 48 h; actives raise or lower the signal. The procedure, abridged:
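Differentiated human HepaRG cells in serum-free induction medium were exposed in duplicate for 48 h to eight half-log concentrations up to 100 uM in 0.5% DMSO. UGT1A1 mRNA was quantified by TaqMan qRT-PCR, normalized to ACTB, GAPDH and POLR2A, and fitted bidirectionally against DMSO.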

Read-out in assay [10]: UDP glucuronosyltransferase (UGT1A6), UGT1A6 (gene 54578)
Put plainly: LTEA_HepaRG_UGT1A6: Life Technologies and Expression Analysis (LTEA) Assay for UDP glucuronosyltransferase (UGT1A6) using HepaRG (AID 2283539). The note with it: mRNA level, 48 h; actives raise or lower the signal. The procedure, abridged:
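HepaRG, 48 h post-plating switch to serum-free induction medium; chemical 48 h, 100 uM top, half-log x8, duplicate, 0.5% DMSO. Phenobarbital 1mM induction control. UGT1A6 mRNA by TaqMan qRT-PCR; gain/loss fit vs DMSO.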

Read-out in assay [11]: X-box binding protein 1 (XBP1), XBP1 (gene 7494)
In words: LTEA_HepaRG_XBP1: Life Technologies and Expression Analysis (LTEA) Assay for X-box binding protein 1 (XBP1) using HepaRG (AID 2283540). As to conditions: mRNA level, 48 h; actives raise or lower the signal. Put shortly: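 Transcript levels of XBP1, measured by qRT-PCR and normalised to three housekeeping genes, were fitted bidirectionally relative to 0.5% DMSO controls. Human HepaRG cells received eight-point half-log dilutions from 100 uM for 48 h.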

Assay [12] in a line: LTEA_HepaRG_LDH_cytotoxicity: Cytotoxicity Assessment in the Life Technologies and Expression Analysis (LTEA) Assay (AID 2283563; active = hit-call score of the fitted dose curve at least 0.9, where 1 is the maximum;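 for AC50: LDH activity released into spent culture medium as a marker of cell death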). Put shortly:
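Cells were thawed and plated for 48 h. Medium was then replaced with serum-free induction medium. Chemicals (8 half-log points, maximum 100 uM, 0.5% DMSO) were added in duplicate for 48 h, after which spent medium was assayed for LDH.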

The nature of assay [13]: TOX21_p53_BLA_p2_viability: Viability Assessment in the Tox21 HCT-116 p53 Agonism Beta-lactamase Assay, Phase 2 (AID 2283591; active = hit-call score of the fitted dose curve at least 0.9, where 1 is the maximum;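 note: compound exposure lasted 16 h at 37 °C; actives lower the ATP signal meaning cytotoxicity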). Put shortly: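 HCT116 p53-bla cells, 4000/well, dosed after 5 h plating (217-fold dilution of DMSO stocks) and incubated 16 h at 37C. Viability taken as cellular ATP by CellTiter-Glo luminescence after 30 min RT; signal loss marks cytotoxicity.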

For assay [14], the target named is Cellular tumor antigen p53 (Homo sapiens) (UniProt P04637). Put plainly: TOX21_p53_BLA_p2_ratio: Tox21 HCT-116 p53 Agonism Beta-lactamase Assay, Ratio, Phase 2 (AID 2283592; active = hit-call score of the fitted dose curve at least 0.9, where 1 is the maximum). The procedure, abridged: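 HCT116 p53-bla; 4000 cells/well; 5 h pre-incubation; cpd in DMSO, 217-fold dilution; 16 h 37C/5% CO2; CCF4-AM 2 h RT; Ex 405, Em 460/530 ratio; DMSO = baseline; positive fitting direction.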

Assay [15] is described as follows: TOX21_p53_BLA_p3_viability: Viability Assessment in the Tox21 HCT-116 p53 Agonism Beta-lactamase Assay, Phase 3 (AID 2283593; active = hit-call score of the fitted dose curve at least 0.9, where 1 is the maximum;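 note: cells exposed to compound for 16 h before reading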). The procedure, abridged: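 HCT116 cells, 4000/well, dosed 5 h after plating by pin transfer (217-fold dilution from DMSO stock) and incubated 16 h at 37C, 5% CO2. Viability read as ATP luminescence with CellTiter-Glo after 30 min at room temperature.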

Assay [16] can be described thus: TOX21_p53_BLA_p4_viability: Viability Assessment in the Tox21 HCT-116 p53 Agonism Beta-lactamase Assay, Phase 4 (AID 2283597; active = hit-call score of the fitted dose curve at least 0.9, where 1 is the maximum;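 note: hits lower the luminescence signal meaning cytotoxicity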). Put shortly:
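Cells plated, 5 h pre-incubation; DMSO compounds pinned (217-fold dilution); 16 h, 37C/5% CO2; CCF4-AM 2 h RT; CellTiter-Glo 30 min RT; luminescence read.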

The target of assay [17] is Cellular tumor antigen p53 (Homo sapiens) (UniProt P04637). In words: TOX21_p53_BLA_p5_ratio: Tox21 HCT-116 p53 Agonism Beta-lactamase Assay, Ratio, Phase 5 (AID 2283599; active = hit-call score of the fitted dose curve at least 0.9, where 1 is the maximum). Put shortly: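 HCT-116 p53-bla cells (4000/well) plated 5 h, dosed with compound (217-fold DMSO dilution) for 16 h at 37 C; CCF4-AM substrate 2 h at room temperature. Activity is the 460/530 nm emission ratio (405 nm excitation), fitted in gain-of-signal direction versus DMSO.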

Assay [18] can be described thus: TOX21_p53_BLA_p5_viability: Viability Assessment in the Tox21 HCT-116 p53 Agonism Beta-lactamase Assay, Phase 5 (AID 2283600; active = hit-call score of the fitted dose curve at least 0.9, where 1 is the maximum). Put shortly:
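4000 cells/well; 5 h pre-incubation; DMSO compounds pin-transferred, 217-fold dilution; 16 h, 37C/5% CO2; CCF4-AM 2 h RT; CellTiter-Glo 30 min RT; luminescence.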

Assay [19] addresses Cellular tumor antigen p53 (Homo sapiens) (UniProt P04637). Put plainly: TOX21_p53_BLA_p3_ratio: Tox21 HCT-116 p53 Agonism Beta-lactamase Assay, Ratio, Phase 3 (AID 2283596; active = hit-call score of the fitted dose curve at least 0.9, where 1 is the maximum). Put shortly: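 HCT116 p53-bla cells (4000/well) given compound in DMSO (217-fold dilution) after 5 h, incubated 16 h at 37C. CCF4-AM substrate 2 h at room temperature; 460/530 nm emission ratio, gain fitted against DMSO.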

Cellular tumor antigen p53 (Homo sapiens), sequence (P04637 whole entry, looked up): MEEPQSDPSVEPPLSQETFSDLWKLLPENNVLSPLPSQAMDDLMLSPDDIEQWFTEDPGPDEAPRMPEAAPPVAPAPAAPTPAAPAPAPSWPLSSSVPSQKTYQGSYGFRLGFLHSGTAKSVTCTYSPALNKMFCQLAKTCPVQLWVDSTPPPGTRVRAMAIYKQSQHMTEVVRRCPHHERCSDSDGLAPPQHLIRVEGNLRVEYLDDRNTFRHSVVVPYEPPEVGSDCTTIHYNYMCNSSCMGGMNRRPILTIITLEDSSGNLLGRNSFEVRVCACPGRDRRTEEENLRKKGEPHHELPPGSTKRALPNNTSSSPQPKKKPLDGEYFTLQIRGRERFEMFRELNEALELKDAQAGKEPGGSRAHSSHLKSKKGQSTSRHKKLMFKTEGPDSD

For the compound `OCC(CO)n1cnc(-c2ccc(F)cc2)c1-c1ccnc(Oc2ccccc2)n1`, the compound was classed as inactive in assay [1], in assay [2], in assay [3], in assay [4], in assay [5] and in assay [6]. Further, the outcome in assay [7], in assay [8], in assay [10], in [11], in assay [12] and in assay [13] was inactive. Besides, the result in assay [14], in [15], in assay [16], in assay [17] and in assay [18] was inactive. Also, the AC50 (in general, the concentration giving half of the maximal activity seen) in assay [9] was 24.9 µM (active).
With `C=CCc1ccc(OC)c(OC)c1`, the AC50 in [1] was 0.315 µM (active); in assay [3], 9.92 µM (active). For the same compound, the compound was called inactive in [2], in assay [4], in assay [5], in [6], in assay [7] and in assay [8]. The call in [9], in assay [10], in [11], in assay [12], in assay [13] and in assay [15] was inactive. For the same compound, the outcome in assay [19], in assay [17] and in [18] was inactive.
Turning to `CCc1cc(C2=C(C(=O)O)N(c3ccccc3C(F)(F)F)S(=O)(=O)c3ccccc32)cc2c1OCO2`, the AC50 was 50 µM (active) in [1]; 85.5 µM (active) in assay [2]; 79.1 µM (active) in assay [3]; 87 µM (active) in assay [7]; 69.5 µM (active) in assay [8]; 1.73 µM (active) in assay [9]. For the same compound, the concentration at half-maximal activity (AC50) is 74.8 µM (active) in assay [10], 74.1 µM (active) in [12], 73.7 µM (active) in [13] and 68 µM (active) in assay [16]. In addition, the compound was classed as inactive in [4], in assay [5], in assay [6], in assay [15], in assay [19] and in assay [17]. Moreover, in [18], the call was inactive.

(Values after PubChem BioAssay (EPA / NIEHS).)
